Test results: ChEMBL document CHEMBL1157539, “Thousands of chemical starting points for antimalarial lead identification” (Nature, 2010)

Assays:
Format in all cases: functional
Plasmodium falciparum [1] = assay: GSK_TCMDC: Inhibition of Plasmodium falciparum 3D7 in whole red blood cells, using parasite LDH activity as an index of growth. Test compounds present at 2uM
HepG2 = assay: GSK_TCMDC: Percent inhibition of human HepG2 cell line. Test compounds present at 10uM.
Plasmodium falciparum [2] = assay: GSK_TCMDC: Inhibition of Plasmodium falciparum Dd2 in whole red blood cells, using parasite LDH activity as an index of growth. Test compounds present at 2uM

Row | SMILES | Inhibition (Plasmodium falciparum [1]) | Inhibition (HepG2) | Inhibition (Plasmodium falciparum [2])
1 | COc1ccc(CNC(=O)Nc2cccc(-c3csc(NC(=N)N)n3)c2)cc1 | 80% | 8% | –
2 | O=C(CN1C(=O)CC1S(=O)(=O)Cc1ccco1)NCCCCCCc1ccc(F)cc1 (stereo not drawn) | 95% | 0% | –
3 | CCc1cc(-c2n[nH]c(C(F)(F)F)c2-c2ccccc2)c(O)cc1OC | 84% | 9% | –
4 | Cc1nn(-c2ccccc2)nc1C(=O)N(Cc1ccc(-c2ccc(CNCCc3ccc(S(C)(=O)=O)cc3)cn2)cc1)C1CC1.O=C(O)C(F)(F)F | 84% | 9% | –
5 | CCn1c(-c2nonc2N)nc2c(-c3cccc(NC(=O)NCc4ccccc4)c3)ncc(OCCCN)c21.O=C(O)C(F)(F)F | 99% | 5% | –
6 | O=C(Nc1nccs1)c1sc2ccccc2c1O | 96% | 0% | –
7 | Nc1nc(O)c2cc(CNc3ccc(C(=O)N[C@@H](CCC(=O)O)C(=O)O)cc3)ccc2n1 | 96% | 2% | –
8 | C[C@H]1CN(Cc2ccc(-c3cccc(CNC(=O)c4cccc(C(=O)c5ccc(Cl)c(Cl)c5)c4)c3)s2)CCN1.O=C(O)C(F)(F)F | 99% | 3% | –
9 | O=CO.c1ccc2c3c([nH]c2c1)C(c1ccc2c(c1)CCO2)N(c1ncnc(N2CCN(CCCN4CCOCC4)CC2)n1)CC3 (stereo not drawn) | 80% | 37% | –
10 | C=CC(C)C1OC(=O)c2cc(OC)cc(OC)c21 (stereo not drawn) | 100% | 100% | –
11 | COc1cc(CCNCC(O)c2ccc([N+](=O)[O-])c(OCc3ccccc3)c2)cc(OC)c1OC.Cl (stereo not drawn) | 98% | 11% | –
12 | CC(C)CNC(=O)c1ccc(-c2cccc(CN3CCC(N4CCCC4)CC3)c2)nc1.O=C(O)C(F)(F)F | 81% | 4% | –
13 | O=c1ccc2ccc(O)c(O)c2o1 [DAPHNETIN] | 85% | 4% | –
14 | COc1ccc(/N=C(\N)Nc2ccccc2)nc1Cc1ccccc1 | 81% | 17% | –
15 | CCN(CC)CCCC(C)Nc1ccnc2cc(Cl)ccc12.O=P(O)(O)O.O=P(O)(O)O (stereo not drawn) [CHLOROQUINE PHOSPHATE] | – | 12% | 96%
16 | O=C(Nc1ccc(OC2CCN(CC3CC3)CC2)c(Cl)c1)c1ccc2ncccc2c1.O=C(O)C(F)(F)F | 84% | 19% | –
17 | CCN1CCN(c2cc(C)c3cc(NC(=O)c4ccc(C(C)(C)C)cc4)ccc3n2)CC1 | 85% | 34% | –
18 | Cc1ccc(-n2c(C)cc(C(=O)CN3C(=O)NC(Cc4ccccc4)C3=O)c2C)cc1 (stereo not drawn) | 82% | 0% | –
19 | Nc1[nH]c2ccccc2c(=O)c1-c1nc2ccccc2s1 | 97% | 16% | –
20 | CN1CCC(N2CCN(C(=O)c3cccc(-c4cccc(-c5nc6ccccc6[nH]5)c4)c3)CC2)CC1 | 100% | 10% | –
21 | CCS(=O)(=O)c1ccc(/C(=N/OC)c2ccc[nH]2)cc1 | 85% | 0% | –
22 | Cl.Oc1cccc(Nc2ccnc3cc(-c4nccs4)ccc23)c1 | 98% | 0% | –
23 | Cc1nc(Nc2ccc(F)cc2)nc(N2CCc3ccccc3[C@@H]2C)c1C.Cl | 92% | 12% | –
24 | O=C(O)C(F)(F)F.Oc1ccc(CNCC2CCN(CC3CCCCC3)CC2)cc1 | 82% | 9% | –
25 | N=C1SC(=Cc2cn[nH]c2-c2ccc(F)cc2)C(=O)N1c1nccs1 | 91% | 28% | –
26 | Cc1ccc(Nc2c3ccccc3nc3ccc(C)cc23)cc1 | 88% | 26% | –
27 | N=C(N)c1nc2ccccc2s1 | 87% | 1% | –
28 | Cc1cc(OCCCN2CCC(NC(=O)c3ccc(Br)cc3)C2)c2ccccc2n1 (stereo not drawn) | 85% | 13% | –
29 | COc1ccc(NC(=O)c2ccc(-c3cccc(OCc4ccccc4)c3)cc2)cc1N1CCN(C)CC1 | 85% | 29% | –
